What all share (assay): NCI-60 one-dose screen, 48 h (100 = growth as untreated, 0 = no growth, -100 = all killed)
Settings in all cases: 10 µM unless noted

Experiment [1] concerns DU-145 prostate.
Experiment [2] deals with K-562 leukemia.
Experiment [3] relates to MALME-3M melanoma.
Experiment [4] relates to MDA-MB-231 breast.
The test system of experiment [5] is RXF 393 renal.
Experiment [6] deals with SF-268 CNS.
The subject of experiment [7] is SF-295 CNS.
Experiment [8] relates to SF-539 CNS.
The test system of experiment [9] is UACC-257 melanoma.
Experiment [10] concerns M14 melanoma.
Experiment [11] has as its system HCT-15 colon.
Experiment [12] relates to HT29 colon.
Experiment [13] deals with SNB-75 CNS.
The subject of experiment [14] is SNB-19 CNS.
Experiment [15] concerns U251 CNS.
Experiment [16] concerns PC-3 prostate.
Experiment [17] deals with SK-MEL-5 melanoma.
Experiment [18] relates to UACC-62 melanoma.
Experiment [19] has as its system LOX IMVI melanoma.
For experiment [20], the system named is SK-MEL-28 melanoma.

This is part of a sample that, as a whole, favours compounds with a hit. Of some 83,000 tested, about 20% had one in any assay.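 Interpretation: 100, growth as untreated; towards 0, rising growth inhibition; 0, no net growth; 0 to -100, cell death. Compounds scoring below 10 were considered active.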 Values without a mark were called inactive. Active and inactive are the calls of the source.

With `COc1cccc(-c2nn(-c3ccccc3)cc2-c2ccnc(NCCNC(=O)Nc3ccc(Cl)c(Cl)c3)c2)c1`, the growth in [1] was 2.24% (active); in [2], 2.28% (active); in experiment [3], 25.3%; in [4] it was -22.9% (active); in experiment [5], -9.27% (active); in experiment [6] it was 9.11% (active). Also, the growth is 2.94% (active) in [7]; -0.925% (active) in [8]; 16% in experiment [9]; -36.8% (active) in experiment [10]; 7.83% (active) in [11]; -20.5% (active) in experiment [12]. The growth was -1.39% (active) in experiment [13]; 28.9% in experiment [14]; -11.6% (active) in experiment [15]; 4.19% (active) in [16]; 3.01% (active) in experiment [17]; -14.2% (active) in [18]. Moreover, the growth in experiment [19] is -68.8% (active); in [20], 16.1%.
For `CCOC(=O)c1ccc(N2NC(=O)/C(=C/c3ccc([N+](=O)[O-])o3)C2=O)cc1`, the growth in experiment [1] was 113%; in experiment [2] it was 114%; in experiment [3] it was 105%; in experiment [4] it was 133%; in experiment [5], 44%; in [6], 99.8%. In addition, the growth was 118% in experiment [7]; 108% in [8]; 90.7% in experiment [9]; 116% in experiment [10]; 96.6% in experiment [11]; 114% in experiment [12]. Besides, the growth is 99.9% in experiment [13]; 115% in experiment [14]; 108% in [15]; 79.2% in experiment [16]; 108% in experiment [17]; 112% in experiment [18]. Further, the growth in experiment [19] was 91.6%; in experiment [20], 108%.
For the compound `COc1ccc2c(c1)CCCN2c1c2ccccc2nc2ccccc12`, the growth in experiment [1] was 5.71% (active); in experiment [2] it was 9.39% (active); in [3], 55.3%; in experiment [4], 6.06% (active); in experiment [5] it was 27.1%; in experiment [6], 33.7%. In addition, the growth is 8.45% (active) in experiment [7]; -26.4% (active) in [8]; 71.2% in [9]; 3.64% (active) in [10]; 12.5% in [11]; 8.43% (active) in experiment [12]. Besides, the growth in experiment [13] is 0.187% (active); in experiment [14], 34.6%; in experiment [15] it was 14.1%; in experiment [16], 15.9%; in [17], 2.04% (active); in experiment [18], 5.34% (active). Besides, the growth in [19] is 12.2%; in experiment [20], 47%.
`CCN(CC)CCN1C(=O)c2c(c(C)c3c(oc4cc(O)ccc43)c2C)C1=O`: the growth is -89.2% (active) in [1]; -58.5% (active) in [2]; 84.2% in experiment [3]; -68.7% (active) in experiment [4]; 79.4% in experiment [5]; 74.5% in [6]. The growth was 103% in experiment [7]; 90.8% in experiment [8]; 97.7% in [9]; -79.3% (active) in experiment [10]; -58.9% (active) in experiment [11]; -37.2% (active) in experiment [12]. Further, the growth in [13] was 90.3%; in experiment [14], 9.88% (active); in experiment [15], -87.9% (active); in experiment [16] it was -75.1% (active); in experiment [17], 79%; in experiment [18], 86.2%. Also, the growth was 94% in experiment [19] and 63.1% in experiment [20].
Consider `COc1ccc(S(=O)(=O)NCCNc2nccc(-c3c(-c4cccc(F)c4)nc4sccn34)n2)cc1`, for which the growth in experiment [1] is 48.3%; in experiment [2], 23%; in experiment [3] it was 49.1%; in experiment [4], 61.4%; in experiment [5], 28.8%; in [6], 35.4%. Moreover, the growth in [7] is 58.5%; in experiment [8] it was 77.4%; in experiment [9], 66.7%; in [10], 38.4%; in [11], 23.4%; in [12], 23.9%. Further, the growth in experiment [13] is -0.29% (active); in experiment [14], 58.3%; in [15], 52.5%; in [16], 29.4%; in experiment [17] it was 9.62% (active); in experiment [18], 39%. The growth in experiment [19] is 32.9%; in experiment [20], 60%.
For `N#CC1=C(c2ccc(Br)cc2)NC(SCC(=O)c2ccc(Br)cc2)NC1=O` (stereo not given), the growth in experiment [1] was 108%; in [2], 91.1%; in experiment [3], 105%; in [4], 105%; in [5] it was 108%; in experiment [6], 98.9%. Also, the growth in experiment [7] is 101%; in experiment [8] it was 96.2%; in [9], 103%; in experiment [10], 100%; in [11], 103%; in [12], 105%. The growth in experiment [13] is 98.7%; in experiment [14], 110%; in [15], 108%; in [16] it was 92.4%; in experiment [17], 110%; in experiment [18], 109%. Moreover, the growth in experiment [19] was 106%; in experiment [20] it was 111%.
Regarding `Cc1ccc(-c2cc(-c3ccccc3C)[nH]c(=O)c2C#N)s1`, the growth was 104% in [1]; 85.6% in experiment [2]; 111% in experiment [3]; 84.8% in experiment [4]; 92% in experiment [5]; 95.8% in experiment [6]. Moreover, the growth is 99.2% in experiment [7]; 91.5% in experiment [8]; 107% in [9]; 109% in experiment [10]; 90.5% in [11]; 122% in [12]. In addition, the growth in experiment [13] is 71.6%; in experiment [14] it was 88.5%; in [15], 91.2%; in experiment [16], 85.6%; in experiment [17], 89.8%; in experiment [18] it was 75.5%. Moreover, the growth in [19] was 82.8%; in experiment [20], 110%.
